Measured values as given in the supplement of paper PMC7726561.
The full ranking holds about 1,100 sequences; the median of “thermal melting temperature (Tm) of peptide-HLA complex” is about 58, and the lowest 2% start at about 42. Shown is part of a subset that was picked to be rich in the lowest values.

Target: HLA-A*02:01
Assay: thermal melting temperature (Tm) of peptide-HLA complex; higher = more thermostable pHLA complex
Settings: C1R-A*02:01
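Also: lysates heated 10 min at 37–73 °C, complexes pulled down with pan-HLA I antibody, peptide signal by DIA-MS relative to 37 °C, Tm where half the complex is unfolded.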

Compared with KLMNVDPDSV, KLMDPGSLPPL is higher in thermal melting temperature: 53.8 °C for the first, 57.3 °C for the second.

Compared with RLGGIPVGV, IIMLEALERV is lower in thermal melting temperature: 55.9 °C for the first, 46.6 °C for the second.

First: ALANGVSRI
Second: ALDRDNFEL
The thermal melting temperature of the first is higher: 55.8 °C for the first, 47.8 °C for the second.

Going from FMFDEKLVTV to VLGPKIEAV, the thermal melting temperature falls from 58.5 °C to 55.5 °C.

Compared with FILANEHNV, YLPDIIKDQKA is higher in thermal melting temperature: 40.8 °C for the first, 55.4 °C for the second.

First: RQIEYYFSV
Second: FMQHDVQEL
The thermal melting temperature of the first is higher: 61.3 °C for the first, 41.6 °C for the second.

First: VVWGTVIRV
Second: SLDPHAQVAV
The thermal melting temperature of the first is higher: 58.5 °C for the first, 48.9 °C for the second.

Compared with KLQDQIFNL, ALSKEGIVAL is higher in thermal melting temperature: 56 °C for the first, 59.5 °C for the second.

Going from SLLQTLYKV to ALGPGVPHI, the thermal melting temperature falls from 63.6 °C to 58 °C.

Compared with VLADALKSI, KLNATNIEL is lower in thermal melting temperature: 58.9 °C for the first, 51.5 °C for the second.

Going from FLEPVNPRL to MLDDRAYLV, the thermal melting temperature rises from 55.3 °C to 61.5 °C.

First: YPSEFATYL
Second: TLDEYTTRV
The thermal melting temperature of the first is higher: 56.5 °C for the first, 52.2 °C for the second.

Going from LLPSEGIVHL to ALMPVLNQV, the thermal melting temperature rises from 41.3 °C to 58.7 °C.

Compared with TLFPGKVHSL, SLAGGLDDMKA is lower in thermal melting temperature: 55.8 °C for the first, 45.1 °C for the second.

Compared with MTDPIRILV, ALLKDSIVQL is lower in thermal melting temperature: 41.9 °C for the first, 40.9 °C for the second.

First: SLDTQPKKV
Second: VLLESEQFL
The thermal melting temperature of the first is lower: 40.4 °C for the first, 56.7 °C for the second.

First: RLDEAFDFV
Second: SLDAKEIYL
The thermal melting temperature of the first is higher: 57 °C for the first, 50.5 °C for the second.

Going from TTLEQPPSV to QLLPSIPQL, the thermal melting temperature rises from 50.3 °C to 53.7 °C.

First: SLLDGVVEKL
Second: TLFPVRLLV
The thermal melting temperature of the first is lower: 55.5 °C for the first, 55.8 °C for the second.

Going from GLIDGRLTI to FLLEQEKTQAL, the thermal melting temperature rises from 54 °C to 59 °C.

Compared with LMGPVVHEV, QLQGYLRSV is higher in thermal melting temperature: 46.4 °C for the first, 57.7 °C for the second.

First: GMDRYLIYV
Second: YIYDKDMEII
The thermal melting temperature of the first is higher: 60.9 °C for the first, 57.2 °C for the second.

Compared with QLLETLNQL, QLTNVILHL is higher in thermal melting temperature: 41.4 °C for the first, 58.7 °C for the second.

Going from SILSEVQQA to RLYQGINQL, the thermal melting temperature rises from 53.3 °C to 55.9 °C.

Compared with FLPDPSALQNL, TLIDLPGITRV is higher in thermal melting temperature: 55 °C for the first, 56.9 °C for the second.

Going from LLAILPEAARA to ALLSGLREA, the thermal melting temperature rises from 60 °C to 62.6 °C.

First: KLDQVIIHV
Second: KVLEVTEEFGV
The thermal melting temperature of the first is lower: 60.5 °C for the first, 62.6 °C for the second.

First: ILLEHGADPNL
Second: SLQEEIAKL
The thermal melting temperature of the first is lower: 51.4 °C for the first, 53.4 °C for the second.

First: SLLENIAKA
Second: VLDEEIAKA
The thermal melting temperature of the first is higher: 60.6 °C for the first, 40.7 °C for the second.
